Hits are enriched below; roughly 15% of the tested compounds scored in any of these assays.
VP16 counter: inhibits Gal4-VP16 luciferase reporter, ROR gamma counter-screen | 310,000 tested, 3.5% active | AID 2546 | Potency, µM (series often up to 53.6 µM), inactives show at the highest dose activity, negative = inhibition, usual class: inhibitors | Drosophila S2 Gal4-VP16 UAS-luciferase, luminescence, 20 h;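 also: Gal4-VP16 expression switched on by copper sulfate through the metallothionein promoter; nearly all actives have a fitted effect of over 50% in size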
TDP1 cell CPT: DT40-hTDP1 cell growth loss with CPT | AID 686979 | chicken DT40 Tdp1-/-;hTDP1 cells + 20 nM CPT, ATP luminescence, 48 h | 420,000 tested, 12% active | Potency, µM (top dose mostly 46.2 µM), inactives show at the top dose activity change, negative = growth inhibition, actives largely listed as inhibitors; also: nearly all actives have a fitted effect of over 55% in size
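Cell growth measured by CellTiter-Glo luminescence after a minimum 48 h, 37 C compound exposure with 20 nM CPT in Tdp1-knockout DT40 cells stably expressing hTDP1, seeded 400/well; qHTS titration format.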
DT40 TDP1 no CPT: qHTS for Inhibitors of human tyrosyl-DNA phosphodiesterase 1 (TDP1): qHTS in cells in absence of CPT; DT40 Tdp1-/- hTDP1 cells, no CPT, ATP luminescence, 48 h; Potency, µM (highest dose often 46.2 µM), inactives show at the top dose activity change, negative = growth inhibition, most hits filed as inhibitors; 420,000 tested, 15% active; AID 686978, 2013; also: nearly all actives have a fitted effect of over 55% in size
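Readout: luminescence from CellTiter-Glo after 30 min in the dark at RT. Cells: DT40 Tdp1-/- with stable hTDP1, 400/well. Exposure: compounds alone, ≥48 hr, 37 °C.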
RORg inh: blocks mouse ROR gamma transcriptional activity | Drosophila S2 Gal4-RORgamma UAS-luciferase reporter, 20 h | Potency, µM (highest dose often 53.6 µM), for the others: at the top dose activity change, negative = inhibition, most hits filed as inhibitors | 310,000 tested, 5.4% active | AID 2551; also: nearly all actives have a fitted effect of over 60% in size
Target sequence (P51450 whole entry, looked up, the tested form may be a part): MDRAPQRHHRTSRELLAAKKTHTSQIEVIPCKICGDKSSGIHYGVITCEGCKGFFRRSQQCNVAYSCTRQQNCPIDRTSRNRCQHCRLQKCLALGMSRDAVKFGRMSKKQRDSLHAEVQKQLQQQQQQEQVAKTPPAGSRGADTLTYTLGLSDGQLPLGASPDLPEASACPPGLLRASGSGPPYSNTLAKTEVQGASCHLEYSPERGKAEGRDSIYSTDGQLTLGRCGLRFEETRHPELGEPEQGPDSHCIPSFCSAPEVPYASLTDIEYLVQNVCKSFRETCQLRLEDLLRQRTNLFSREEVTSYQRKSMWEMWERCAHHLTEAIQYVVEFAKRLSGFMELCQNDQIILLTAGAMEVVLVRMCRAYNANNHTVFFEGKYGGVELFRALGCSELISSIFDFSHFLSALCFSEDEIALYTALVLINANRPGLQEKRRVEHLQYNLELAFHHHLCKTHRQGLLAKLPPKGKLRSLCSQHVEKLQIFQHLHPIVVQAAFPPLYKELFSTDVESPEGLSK
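Luminescence from a UAS-regulated Photinus luciferase reporter in stably transfected Drosophila Schneider cells is measured; decreased signal marks ROR gamma inhibition. Fusion expression is induced by 700 uM copper sulfate for 20 hr.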
ALOX12 inh: inhibitors of human 12S-lipoxygenase ALOX12. Potency, µM (doses to about 108 µM), inactives show top-dose activity change, negative = inhibition, most hits filed as inhibitors. P18054. AID 1671190. 580,000 tested, 1.1% active. purified 12hLO, xylenol orange hydroperoxide absorbance
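Purified human 12hLO at 150 nM in 25 mM Hepes, 0.01% Triton X-100, pH 7.0, preincubated 15 min at room temperature with compound. Reaction started with 40 uM arachidonic acid, 30 min at room temperature. Hydroperoxide measured by Fe-xylenol orange, 573/405 nm absorbance ratio.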
ELG1 repair inh: inhibitors of ELG1-dependent DNA repair in HEK293T cells; 330,000 tested, 2.3% active; Potency, µM (titrated, usually from 46.1 µM), for inactives: at the highest dose activity change, negative = inhibition, actives largely listed as inhibitors; HEK293T ELG1-luciferase reporter, luminescence, 16 h; DNA damage induced by 5-fluorouridine; also: nearly all actives have a fitted effect of over 55% in size
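Luminescence from the luciferase reporter, measured 30 min after ONE-Glo reagent at room temperature, was the read-out. Beforehand, 2,000 cells per well were exposed for 16 hr at 37 °C to 5-fluorouridine together with compound or vehicle.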
Starred values were filed as active, the others as inactive; ? = inconclusive; nt = no result shown; ! = repeats disagree; [ ] = another dose, or the depositor's remark. Calls follow the shape of the dose curve; as a rule, active = well fitted curve in the direction sought with a large enough effect; inconclusive = small, poorly fitted or top-dose-only effect, or another doubt; inactive = no such curve, though single readings can be large; an effect the other way counts as inactive or inconclusive. % is scaled to controls: 0 for no effect and ±100 for the full control effect; potency is read from the fitted curve at half-maximal effect.

SMILES	VP16 counter	TDP1 cell CPT	DT40 TDP1 no CPT	RORg inh	ALOX12 inh	ELG1 repair inh
COc1cccc(CNC(=O)CCc2c(C)c3cc4c(C)c(C)oc4cc3oc2=O)c1	nt	?	?	nt	-23%	nt
c1ccc2oc(-c3csc(NCC4CCCO4)n3)cc2c1 (stereo not given)	?	?	?	7.9µM*	?	?
O=C(c1ccc(-c2ncc3cnc(-c4cccc(F)c4)cn23)cc1)N1CCc2cccnc21	nt	nt	nt	nt	21%[176 µM]	nt
O=C(Nc1cc(Cl)ccc1N1CCOCC1)c1ccc(N2CCCCC2)c([N+](=O)[O-])c1	nt	?	?	nt	-14%	nt
O=C(Nc1ccc(F)c(Cl)c1)c1cc(C2CCCCN2C(=O)c2ccc(Cl)cc2)on1 (stereo not given)	nt	21µM*	21µM*	nt	?	nt
O=C(Nc1nnc(-c2ccccn2)o1)c1cccc(Cl)c1	1µM*	?	?	0.71µM*	2%	?
Cc1ccc(C)c(N2CCN(C(=O)Cn3nc(Cc4cccnc4)c4ccccc4c3=O)CC2)c1	nt	?	23µM*	nt	-8%	nt
Cc1cc(C)cc(NC(=S)/C(=C(\[O-])c2ccc(Cl)cc2Cl)[n+]2ccccc2)c1	9%	?	-26%	2%	57%	-14%
Cc1cc(C(=O)CSc2n[nH]c(N)n2)c(C)n1C1CC1	12%	?	21µM*	6%	161%	28%
Cn1cnnc1SCc1ccc(C(=O)NN)cc1	1%	13%	-3%	-6%	10%	-4%
C=CCNC(=S)Nc1ccc(C)cc1Br	nt	nt	nt	nt	51%	nt
CN(C)CCCN(Cc1ccccc1)C(=S)Nc1cccc(C(F)(F)F)c1	-13%	15µM*	?	-43%	?	4%
O=C(Cn1c(=O)n(Cc2ccco2)c(=O)c2oc3ccccc3c21)Nc1ccccc1	nt	?	?	nt	-5%	nt
CCN1CCN(c2ncnc3c2cnn3-c2ccccc2)CC1	10%	4%	-23%	22%	-3%[57.4 µM]	?
c1ccc(-c2cc3c(N4CCN(c5ccccc5)CC4)ncnc3s2)cc1	0%	?	18µM*	-10%	-16%	?
CC(C)NC(=O)[C@@H]1C[C@H](N)CN1C(=O)c1ccccc1-c1ncc[nH]1	nt	nt	nt	nt	45%	nt
OCC1(Cc2ccc(F)cc2F)CCCN(CCCc2ccccc2)C1 (stereo not given)	-8%	?	15µM*	-10%	4%	-4%
CC1(C(=O)NCc2cccnc2)Cc2c(-c3cccc(C(F)(F)F)c3)ccnc2O1 (stereo not given)	nt	23µM*	21µM*	nt	9%	nt
O=C(/C=C/c1ccccc1Br)c1ccc(O)cc1	nt	nt	nt	nt	-58%	nt
COc1ccc(S(=O)(=O)Nc2ccc3c(c2)N(C(C)=O)CCC3)cc1OC	nt	?	?	nt	?	0%
O=c1c(-c2ccc(Cl)cc2)nc2cnc(N3CCNCC3)nc2n1Cc1ccc(F)cc1	-24%	6.5µM*	9.2µM*	-30%	?	nt
Cc1ccc(C2Cn3nnc(C(=O)N4CCC(C(=O)NC5CCC(C)CC5)CC4)c3CO2)cc1 (stereo not given)	nt	nt	nt	nt	3%	nt
Cc1cc(C)c2c(CN3CCN(Cc4ccc5c(c4)OCO5)CC3)cc(=O)oc2c1	-7%	?	16µM*	-11%	?	?
CNC(=O)[C@@H]1CN(Cc2c(F)cccc2Cl)C[C@H]1CO	nt	nt	nt	nt	42%	nt
Cc1cccc(N2CCN(CCCNc3ncnc4onc(-c5ccc(Cl)cc5)c34)CC2C)c1 (stereo not given)	nt	?	21µM*	nt	7%	nt
CCOC(=O)CNC(c1ccccc1)c1cc(Br)ccc1NC(=O)CCN1CCOCC1 (stereo not given)	8.9µM*	2.1µM*	0.82µM*	?	?	5%
COc1ccc(C2Cn3nnc(-c4noc(-c5ccc(Cl)cc5OC)n4)c3CO2)cc1 (stereo not given)	nt	nt	nt	nt	2%	nt
COc1ccccc1NC(=O)Cn1c(SCC(=O)NCc2ccccc2)nc2ccccc21	nt	-12%	?	nt	-25%	nt

Screening data from PubChem.
